Experimental findings from PubChem BioAssay (NCI) are described below.

The panel holds about 79,000 compounds, 15% with a hit somewhere; the sample as a whole holds those more often. Unmarked numbers belong to inactive results. Calls of active or inactive are those of the source. No stated cut-off is given here; in the data, active means growth inhibition above about 70%; inactive means the rest.

Test [1] is described as follows: NCI Yeast Anticancer Drug Screen. Data for the rad50 strain (AID 155).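 Further: 0% = growth of vehicle-only cultures of the same strain.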 The following applies: S. cerevisiae rad50 strain growth inhibition, stronger effect = higher value. In a few lines: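 Yeast carrying a defined DNA repair defect were exposed to test compounds, and growth was compared with vehicle-treated controls to give percent inhibition.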
Test [2] is described as follows: NCI Yeast Anticancer Drug Screen. Data for the mec2-1 strain (AID 157). Conditions: S. cerevisiae mec2-1 strain, stronger effect = higher value. In a few lines: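 Test agents were screened against the mec2-1 yeast strain, with defined DNA repair or cell cycle alteration. Growth was scored as inhibition against vehicle-only controls.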
A short description of test [3]: NCI Yeast Anticancer Drug Screen. Data for the sgs1 mgt1 strain (AID 161).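 Further: 0% = growth of cultures given vehicle only.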 Conditions: S. cerevisiae sgs1 mgt1 strain, stronger effect = higher value. In a few lines: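 Mutant yeast exposed to compound; growth scored against vehicle-only wells.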
The nature of test [4]: NCI Yeast Anticancer Drug Screen. Data for the cln2 rad14 strain (AID 165).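 Further: 0% = growth equal to vehicle treated cultures.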 Conditions: S. cerevisiae cln2 rad14 strain, stronger effect = higher value. In a few lines: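 Growth of compound-exposed yeast (cln2 rad14 genotype) measured and expressed as inhibition relative to vehicle.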
The nature of test [5]: NCI Yeast Anticancer Drug Screen. Data for the bub3 strain (AID 167). The following applies: S. cerevisiae bub3 mutant strain, stronger effect = higher value. In a few lines:
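Compounds were applied to a genetically altered yeast strain carrying a cell-cycle control defect. Growth inhibition was scored against vehicle-treated controls.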

Test [6] can be described thus: NCI Yeast Anticancer Drug Screen. Data for the mlh1 rad18 strain (AID 175). The following applies: S. cerevisiae mlh1 rad18 strain growth inhibition, stronger effect = higher value. In a few lines: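 In this whole-cell yeast screen, a strain with altered DNA damage repair is challenged with compound, and its growth is measured against matched vehicle-treated controls.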
The mark [7] stands for this setting: at 5.0 µM (retest, dose inferred, filed as 0.5).
Where [8] appears, read: at 50.0 µM (retest, dose inferred, filed as 5.0).

`COC(=O)c1nc(Cl)nc(Cl)c1N`: the growth inhibition was 8% in test [1] (setting [7]); 95% (active) in test [1] (setting [8]); 96.7% (active) in test [1] (at 50.0 µM); 14% in test [2] (setting [7]); 95% (active) in test [2] (setting [8]); 97.3% (active) in test [2] (at 50.0 µM). In addition, the growth inhibition in test [3] (setting [7]) was 11%; in test [3] (setting [8]), 92% (active); in test [3] (at 50.0 µM), 98.2% (active); in test [4] (setting [7]), -3%; in test [4] (setting [8]), 92% (active); in test [4] (at 50.0 µM), 96% (active). Also, the growth inhibition is 7% in test [5] (setting [7]); 95% (active) in test [5] (setting [8]); 97.8% (active) in test [5] (at 50.0 µM); 11% in test [6] (setting [7]); 96% (active) in test [6] (setting [8]); 98.2% (active) in test [6] (at 50.0 µM).
On to `C=C1C(=O)[C@@]23CC[C@H]4[C@@](C)(CCC[C@@]4(C)C(=O)OC)[C@@H]2CC[C@]1(O)C3`, for which the growth inhibition in test [1] (setting [7]) is 83% (active); in test [1] (setting [8]), 99% (active); in test [1] (at 50.0 µM), 92.2% (active); in test [2] (setting [7]), 92% (active); in test [2] (setting [8]), 99% (active); in test [2] (at 50.0 µM), 94.4% (active). Further, the growth inhibition in test [3] (setting [7]) is 83% (active); in test [3] (setting [8]), 99% (active); in test [3] (at 50.0 µM), 94% (active); in test [4] (setting [7]), 54%; in test [4] (setting [8]) it was 99% (active); in test [4] (at 50.0 µM), 92.2% (active). Further, the growth inhibition in test [5] (setting [7]) was 94% (active); in test [5] (setting [8]) it was 99% (active); in test [5] (at 50.0 µM), 93.7% (active); in test [6] (setting [7]) it was 92% (active); in test [6] (setting [8]), 99% (active); in test [6] (at 50.0 µM), 90.8% (active).
Take `CCCCCCCCCCCCNC(=O)c1cc[n+](Cc2ccc(Cl)c(Cl)c2)cc1`: the growth inhibition was 99% (active) in test [1] (setting [7]); 98% (active) in test [1] (setting [8]); 99.3% (active) in test [1] (at 50.0 µM); 100% (active) in test [2] (setting [7]); 97% (active) in test [2] (setting [8]); 99.2% (active) in test [2] (at 50.0 µM). Besides, the growth inhibition in test [3] (setting [7]) is 100% (active); in test [3] (setting [8]) it was 98% (active); in test [3] (at 50.0 µM), 99.1% (active); in test [4] (setting [7]), 88% (active); in test [4] (setting [8]), 98% (active); in test [4] (at 50.0 µM) it was 97.8% (active). Also, the growth inhibition is 98% (active) in test [5] (setting [7]); 98% (active) in test [5] (setting [8]); 98.8% (active) in test [5] (at 50.0 µM); 99% (active) in test [6] (setting [7]); 99% (active) in test [6] (setting [8]); 99% (active) in test [6] (at 50.0 µM).
With `CCC(CC)=NNc1ccc([N+](=O)[O-])cc1`, the growth inhibition was 7% in test [1] (setting [7]); 96% (active) in test [1] (setting [8]); 98.4% (active) in test [1] (at 50.0 µM); 15% in test [2] (setting [7]); 95% (active) in test [2] (setting [8]); 97.7% (active) in test [2] (at 50.0 µM). The growth inhibition in test [3] (setting [7]) is 8%; in test [3] (setting [8]), 97% (active); in test [3] (at 50.0 µM) it was 97.8% (active); in test [4] (setting [7]), 10%; in test [4] (setting [8]), 94% (active); in test [4] (at 50.0 µM) it was 95.3% (active). Further, the growth inhibition in test [5] (setting [7]) is 4%; in test [5] (setting [8]), 42%; in test [5] (at 50.0 µM), 97.9% (active); in test [6] (setting [7]) it was 11%; in test [6] (setting [8]) it was 97% (active); in test [6] (at 50.0 µM) it was 97.2% (active).
On to `O=[N+]([O-])c1ccccc1CC(c1c[nH]c2ccccc12)c1c[nH]c2ccccc12`, for which the growth inhibition in test [1] (setting [7]) is 0%; in test [1] (setting [8]), 73% (active); in test [1] (at 50.0 µM), 86% (active); in test [2] (setting [7]), -1%; in test [2] (setting [8]) it was 74% (active); in test [2] (at 50.0 µM), 80.7% (active). Besides, the growth inhibition in test [3] (setting [7]) is -2%; in test [3] (setting [8]), 70% (active); in test [3] (at 50.0 µM) it was 82.9% (active); in test [4] (setting [7]) it was 1%; in test [4] (setting [8]) it was 80% (active); in test [4] (at 50.0 µM), 78.9% (active). Further, the growth inhibition is -1% in test [5] (setting [7]); 80% (active) in test [5] (setting [8]); 55.8% in test [5] (at 50.0 µM); 1% in test [6] (setting [7]); 81% (active) in test [6] (setting [8]); 87.3% (active) in test [6] (at 50.0 µM).
As to `CCCCc1ccc2nccc(N/N=C/c3ccc(OC)c4ccccc34)c2c1`, the growth inhibition in test [1] (setting [7]) was 1%; in test [1] (setting [8]), 91% (active); in test [1] (at 50.0 µM), 80% (active); in test [2] (setting [7]), -27%; in test [2] (setting [8]), 89% (active); in test [2] (at 50.0 µM) it was 69.3%. The growth inhibition was 2% in test [3] (setting [7]); 94% (active) in test [3] (setting [8]); 76.7% (active) in test [3] (at 50.0 µM); -2% in test [4] (setting [7]); 73% (active) in test [4] (setting [8]); 62.4% in test [4] (at 50.0 µM). The growth inhibition in test [5] (setting [7]) is -4%; in test [5] (setting [8]), 90% (active); in test [5] (at 50.0 µM) it was 79% (active); in test [6] (setting [7]), 1%; in test [6] (setting [8]), 88% (active); in test [6] (at 50.0 µM) it was 90.1% (active).
For `C/C(=N/NC(=S)Nc1ccccc1Cl)c1ccccn1`, the growth inhibition is -1% in test [1] (setting [7]); 19% in test [1] (setting [8]); 70.4% (active) in test [1] (at 50.0 µM); -30% in test [2] (setting [7]); 11% in test [2] (setting [8]); 50.1% in test [2] (at 50.0 µM). Moreover, the growth inhibition is -51% in test [3] (setting [7]); 22% in test [3] (setting [8]); 81.3% (active) in test [3] (at 50.0 µM); 3% in test [4] (setting [7]); 5% in test [4] (setting [8]); 78.3% (active) in test [4] (at 50.0 µM). Moreover, the growth inhibition in test [5] (setting [7]) is -37%; in test [5] (setting [8]) it was 17%; in test [5] (at 50.0 µM) it was 56.2%; in test [6] (setting [7]), -21%; in test [6] (setting [8]), 20%; in test [6] (at 50.0 µM) it was 77.2% (active).
In the case of `CCC(Cl)COP(=O)(OC(c1ccc(Cl)c(Cl)c1)P(=O)(OCC(Cl)CC)OCC(Cl)CC)C(CC)CCl` (stereo not given), the growth inhibition was 6% in test [1] (setting [7]); 71% (active) in test [1] (setting [8]); 86.7% (active) in test [1] (at 50.0 µM); -81% in test [2] (setting [7]); 45% in test [2] (setting [8]); 96.2% (active) in test [2] (at 50.0 µM). In addition, the growth inhibition in test [3] (setting [7]) is -3%; in test [3] (setting [8]) it was 45%; in test [3] (at 50.0 µM) it was 94.2% (active); in test [4] (setting [7]), -4%; in test [4] (setting [8]), 57%; in test [4] (at 50.0 µM), 83.5% (active). Besides, the growth inhibition was -2% in test [5] (setting [7]); 57% in test [5] (setting [8]); 79.5% (active) in test [5] (at 50.0 µM); 6% in test [6] (setting [7]); 80% (active) in test [6] (setting [8]); 94.2% (active) in test [6] (at 50.0 µM).
In the case of `O=C(O)/C(Cl)=C(/Cl)C(=O)Nc1cccc(Cl)c1`, the growth inhibition in test [1] (setting [7]) was 45%; in test [1] (setting [8]), 98% (active); in test [1] (at 50.0 µM) it was 90.9% (active); in test [2] (setting [7]), 50%; in test [2] (setting [8]) it was 100% (active); in test [2] (at 50.0 µM), 86.2% (active). In addition, the growth inhibition in test [3] (setting [7]) was 42%; in test [3] (setting [8]), 100% (active); in test [3] (at 50.0 µM) it was 88.6% (active); in test [4] (setting [7]), 32%; in test [4] (setting [8]), 99% (active); in test [4] (at 50.0 µM), 89.1% (active). Further, the growth inhibition in test [5] (setting [7]) is 63%; in test [5] (setting [8]), 99% (active); in test [5] (at 50.0 µM) it was 89.9% (active); in test [6] (setting [7]) it was 50%; in test [6] (setting [8]) it was 99% (active); in test [6] (at 50.0 µM), 92.4% (active).
For `COc1cc(Nc2ccc(Oc3ccc(O)cc3)cc2)c2ncccc2c1`, the growth inhibition in test [1] (setting [7]) is 6%; in test [1] (setting [8]), 31%; in test [1] (at 50.0 µM), 42.5%; in test [2] (setting [7]), -12%; in test [2] (setting [8]), 51%; in test [2] (at 50.0 µM), 53.1%. Moreover, the growth inhibition in test [3] (setting [7]) is -12%; in test [3] (setting [8]) it was 34%; in test [3] (at 50.0 µM) it was 22.4%; in test [4] (setting [7]), 2%; in test [4] (setting [8]) it was 22%; in test [4] (at 50.0 µM), 57.4%. Further, the growth inhibition in test [5] (setting [7]) is -9%; in test [5] (setting [8]), 5%; in test [5] (at 50.0 µM), 7.85%; in test [6] (setting [7]), 14%; in test [6] (setting [8]), 59%; in test [6] (at 50.0 µM) it was 76% (active).
